Legend:
Assay in all cases: DAPPL (digital affinity profiling via proximity ligation, sequencing); 10 mM Tris-HCl pH 7.5, 50 mM NaCl, 1 mM DTT, 4% glycerol, room temperature, 30 min; GST-TFs on glutathione beads, 16-mer random dsDNA library, 0.1% formaldehyde crosslink after washing; high values mean tight binding
FEV = target: T1, FEV (Homo sapiens, UniProt Q99581 1-238); settings: protein: recombinant; tags: N-terminal GST; dsDNA, one strand shown
T1 sequence: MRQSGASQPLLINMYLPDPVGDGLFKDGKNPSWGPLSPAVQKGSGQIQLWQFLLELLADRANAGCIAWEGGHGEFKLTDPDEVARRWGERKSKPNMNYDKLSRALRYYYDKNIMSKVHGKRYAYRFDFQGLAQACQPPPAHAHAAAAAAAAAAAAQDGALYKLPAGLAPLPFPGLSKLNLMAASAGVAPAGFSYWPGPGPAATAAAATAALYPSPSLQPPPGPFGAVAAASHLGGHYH
In short: (§1)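 Binding signal is defined as a hexamer's read frequency for one factor over its frequency for the tag-only sample. To obtain reads, GST-fused human transcription factors were expressed in yeast, captured on glutathione beads, barcoded with DNA and pooled with that sample. Pools met 200 nmole of a 16-mer random double-stranded DNA library in Tris/NaCl/DTT/glycerol buffer for 30 min at room temperature before washing, 0.1% formaldehyde crosslinking, proximity ligation (BsaI/T4 ligase, 1 h, 37 °C), PCR and Illumina NextSeq500 sequencing.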

ETV5 = ETV5 (Homo sapiens, UniProt P41161 1-510); settings: protein: recombinant; tags: N-terminal GST; dsDNA, one strand shown
Sequence of ETV5 (P41161 whole entry): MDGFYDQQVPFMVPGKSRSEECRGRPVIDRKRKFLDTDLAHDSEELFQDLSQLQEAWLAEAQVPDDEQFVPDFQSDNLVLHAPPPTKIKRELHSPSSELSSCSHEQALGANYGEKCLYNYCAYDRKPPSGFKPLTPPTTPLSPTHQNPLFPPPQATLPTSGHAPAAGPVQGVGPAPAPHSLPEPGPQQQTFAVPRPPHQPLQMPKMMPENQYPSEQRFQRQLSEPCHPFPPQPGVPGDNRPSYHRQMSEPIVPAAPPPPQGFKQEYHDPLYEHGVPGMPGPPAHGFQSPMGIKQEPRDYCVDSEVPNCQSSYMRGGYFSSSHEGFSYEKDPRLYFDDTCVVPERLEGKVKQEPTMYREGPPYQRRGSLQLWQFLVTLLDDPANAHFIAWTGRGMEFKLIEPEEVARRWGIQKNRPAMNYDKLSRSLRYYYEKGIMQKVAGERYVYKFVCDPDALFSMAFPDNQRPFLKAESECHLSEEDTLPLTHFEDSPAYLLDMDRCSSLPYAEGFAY
In short: as §1

HSF1 = HSF1 (Homo sapiens, UniProt Q00613 1-529); settings: protein: recombinant; tags: N-terminal GST; chain copies: 3; dsDNA, one strand shown
Sequence of HSF1 (Q00613 whole entry): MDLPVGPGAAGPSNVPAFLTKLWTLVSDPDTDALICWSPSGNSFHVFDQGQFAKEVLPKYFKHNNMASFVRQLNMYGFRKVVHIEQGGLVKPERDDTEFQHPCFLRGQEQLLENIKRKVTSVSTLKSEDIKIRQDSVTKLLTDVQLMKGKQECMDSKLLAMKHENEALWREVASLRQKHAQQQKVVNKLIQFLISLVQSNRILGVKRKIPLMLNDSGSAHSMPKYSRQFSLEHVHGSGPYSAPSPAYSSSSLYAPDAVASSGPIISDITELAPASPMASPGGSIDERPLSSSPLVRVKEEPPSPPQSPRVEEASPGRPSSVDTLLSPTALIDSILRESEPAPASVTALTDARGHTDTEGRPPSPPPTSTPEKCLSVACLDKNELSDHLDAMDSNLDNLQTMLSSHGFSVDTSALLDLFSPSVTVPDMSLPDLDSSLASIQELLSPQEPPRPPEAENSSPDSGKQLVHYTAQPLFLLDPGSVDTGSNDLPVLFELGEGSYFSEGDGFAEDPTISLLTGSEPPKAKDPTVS
In short: as §1

SPIC = target: T2, SPIC (Homo sapiens, UniProt Q8N5J4 1-248); settings: protein: recombinant; tags: N-terminal GST; dsDNA, one strand shown
T2 sequence: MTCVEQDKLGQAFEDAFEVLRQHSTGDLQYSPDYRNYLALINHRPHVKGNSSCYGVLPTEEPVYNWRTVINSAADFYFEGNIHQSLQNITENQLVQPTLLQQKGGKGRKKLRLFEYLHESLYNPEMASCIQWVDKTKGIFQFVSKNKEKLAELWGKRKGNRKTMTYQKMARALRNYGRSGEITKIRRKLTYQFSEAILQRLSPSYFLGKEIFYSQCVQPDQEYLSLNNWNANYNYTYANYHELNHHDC
In short: as §1

ELF4 = ELF4 (Homo sapiens, UniProt Q99607 1-663); settings: protein: recombinant; tags: N-terminal GST; dsDNA, one strand shown
Sequence of ELF4 (Q99607 whole entry): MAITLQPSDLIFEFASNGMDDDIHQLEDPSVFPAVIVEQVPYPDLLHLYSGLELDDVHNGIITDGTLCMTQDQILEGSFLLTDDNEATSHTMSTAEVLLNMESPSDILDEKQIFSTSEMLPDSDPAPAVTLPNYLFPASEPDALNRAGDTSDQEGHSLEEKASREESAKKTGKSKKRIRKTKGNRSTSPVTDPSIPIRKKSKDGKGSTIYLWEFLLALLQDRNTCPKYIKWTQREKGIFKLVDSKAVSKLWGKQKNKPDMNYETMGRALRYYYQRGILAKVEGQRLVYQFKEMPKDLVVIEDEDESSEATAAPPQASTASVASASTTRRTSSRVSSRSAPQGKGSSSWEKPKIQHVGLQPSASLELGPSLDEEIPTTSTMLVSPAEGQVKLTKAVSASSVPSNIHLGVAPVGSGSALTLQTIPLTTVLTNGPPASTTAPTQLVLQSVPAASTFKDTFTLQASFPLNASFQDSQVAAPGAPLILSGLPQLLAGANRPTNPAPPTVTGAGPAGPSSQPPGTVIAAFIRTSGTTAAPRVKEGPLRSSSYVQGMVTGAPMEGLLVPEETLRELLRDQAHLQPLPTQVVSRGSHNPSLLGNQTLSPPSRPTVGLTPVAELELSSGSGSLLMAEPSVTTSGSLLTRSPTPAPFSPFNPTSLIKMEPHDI
In short: as §1

ELK4 = target: T3, ELK4 (Homo sapiens, UniProt P28324-2 1-405); settings: protein: recombinant; tags: N-terminal GST; dsDNA, one strand shown
T3 sequence: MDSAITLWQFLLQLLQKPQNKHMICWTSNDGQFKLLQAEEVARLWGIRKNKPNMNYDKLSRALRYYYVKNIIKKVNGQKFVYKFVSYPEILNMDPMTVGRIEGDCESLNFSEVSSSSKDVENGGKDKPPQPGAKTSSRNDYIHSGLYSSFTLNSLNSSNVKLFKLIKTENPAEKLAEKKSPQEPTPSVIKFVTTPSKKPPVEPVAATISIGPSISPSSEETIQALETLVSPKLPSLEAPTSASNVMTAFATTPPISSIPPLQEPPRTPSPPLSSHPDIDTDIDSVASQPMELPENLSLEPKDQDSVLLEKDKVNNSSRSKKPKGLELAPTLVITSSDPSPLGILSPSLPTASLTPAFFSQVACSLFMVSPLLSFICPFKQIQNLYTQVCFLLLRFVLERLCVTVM
In short: as §1

ETV2 = target: T4, ETV2 (Homo sapiens, UniProt O00321 1-342); settings: protein: recombinant; tags: N-terminal GST; dsDNA, one strand shown
T4 sequence: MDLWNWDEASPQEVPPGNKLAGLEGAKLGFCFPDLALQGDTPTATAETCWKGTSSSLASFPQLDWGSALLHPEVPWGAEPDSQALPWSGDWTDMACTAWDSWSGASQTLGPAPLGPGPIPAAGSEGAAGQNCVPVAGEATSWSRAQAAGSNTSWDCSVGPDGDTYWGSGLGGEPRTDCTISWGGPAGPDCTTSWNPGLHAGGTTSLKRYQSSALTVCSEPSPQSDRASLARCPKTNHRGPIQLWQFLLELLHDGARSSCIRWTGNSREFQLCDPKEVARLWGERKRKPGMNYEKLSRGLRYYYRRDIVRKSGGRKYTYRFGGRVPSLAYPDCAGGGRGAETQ
In short: as §1

ELF3 = target: T5, ELF3 (Homo sapiens, UniProt P78545 1-371); settings: protein: recombinant; tags: N-terminal GST; dsDNA, one strand shown
T5 sequence: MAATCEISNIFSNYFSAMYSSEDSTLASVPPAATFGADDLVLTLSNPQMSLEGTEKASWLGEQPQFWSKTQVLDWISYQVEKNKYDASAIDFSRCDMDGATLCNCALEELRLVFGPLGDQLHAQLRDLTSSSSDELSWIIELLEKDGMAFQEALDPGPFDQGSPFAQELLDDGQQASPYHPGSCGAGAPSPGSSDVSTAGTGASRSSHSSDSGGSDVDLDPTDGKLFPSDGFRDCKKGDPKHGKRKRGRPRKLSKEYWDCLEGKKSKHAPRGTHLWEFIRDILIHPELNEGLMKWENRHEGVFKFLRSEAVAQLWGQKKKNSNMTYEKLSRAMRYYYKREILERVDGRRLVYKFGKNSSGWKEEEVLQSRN
In short: as §1

CRX = CRX (Homo sapiens, UniProt O43186 1-299); settings: protein: recombinant; tags: N-terminal GST; dsDNA, one strand shown
Sequence of CRX (O43186 whole entry): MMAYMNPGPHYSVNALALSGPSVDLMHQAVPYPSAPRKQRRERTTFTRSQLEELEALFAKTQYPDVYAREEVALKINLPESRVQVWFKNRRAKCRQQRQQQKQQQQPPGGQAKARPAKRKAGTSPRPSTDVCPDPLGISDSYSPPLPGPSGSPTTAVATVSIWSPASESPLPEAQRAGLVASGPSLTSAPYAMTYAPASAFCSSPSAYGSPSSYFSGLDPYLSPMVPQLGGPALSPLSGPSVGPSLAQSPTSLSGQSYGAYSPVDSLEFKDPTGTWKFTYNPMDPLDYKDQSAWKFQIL
In short: as §1

ETV1 = ETV1 (Homo sapiens, UniProt P50549 1-477); settings: protein: recombinant; tags: N-terminal GST; dsDNA, one strand shown
Sequence of ETV1 (P50549 whole entry): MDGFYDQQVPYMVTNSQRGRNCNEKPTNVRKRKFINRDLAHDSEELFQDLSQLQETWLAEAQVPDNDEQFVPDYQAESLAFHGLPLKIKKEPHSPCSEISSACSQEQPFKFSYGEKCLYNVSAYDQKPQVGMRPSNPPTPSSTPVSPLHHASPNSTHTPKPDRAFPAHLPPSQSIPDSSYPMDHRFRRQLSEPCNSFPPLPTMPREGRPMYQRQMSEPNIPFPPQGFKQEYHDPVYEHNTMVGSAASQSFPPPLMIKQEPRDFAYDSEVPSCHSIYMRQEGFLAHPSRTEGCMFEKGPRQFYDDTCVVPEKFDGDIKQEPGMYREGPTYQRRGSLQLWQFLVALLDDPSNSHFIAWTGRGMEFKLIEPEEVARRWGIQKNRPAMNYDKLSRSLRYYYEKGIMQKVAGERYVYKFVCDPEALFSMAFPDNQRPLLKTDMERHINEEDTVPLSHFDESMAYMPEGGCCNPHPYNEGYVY
In short: as §1

ERF = target: T6, ERF (Homo sapiens, UniProt P50548 1-548); settings: protein: recombinant; tags: N-terminal GST; dsDNA, one strand shown
T6 sequence: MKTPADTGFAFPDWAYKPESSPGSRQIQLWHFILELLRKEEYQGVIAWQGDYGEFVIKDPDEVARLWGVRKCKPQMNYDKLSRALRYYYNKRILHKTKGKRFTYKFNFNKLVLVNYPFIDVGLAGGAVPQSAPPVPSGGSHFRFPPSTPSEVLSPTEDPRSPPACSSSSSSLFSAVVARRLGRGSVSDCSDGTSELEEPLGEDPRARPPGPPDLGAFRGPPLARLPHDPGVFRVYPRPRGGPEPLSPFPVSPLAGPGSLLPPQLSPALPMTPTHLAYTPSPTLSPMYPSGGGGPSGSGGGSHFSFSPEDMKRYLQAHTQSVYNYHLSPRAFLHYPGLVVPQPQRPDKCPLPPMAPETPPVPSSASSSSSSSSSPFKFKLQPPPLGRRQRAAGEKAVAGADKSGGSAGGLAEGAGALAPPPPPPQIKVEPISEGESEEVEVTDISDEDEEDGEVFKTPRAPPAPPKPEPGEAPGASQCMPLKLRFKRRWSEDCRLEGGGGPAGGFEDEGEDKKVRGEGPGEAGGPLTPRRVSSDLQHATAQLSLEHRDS
In short: as §1

ETV3L = target: T7, ETV3L (Homo sapiens, UniProt Q6ZN32 1-361); settings: protein: recombinant; tags: N-terminal GST; dsDNA, one strand shown
T7 sequence: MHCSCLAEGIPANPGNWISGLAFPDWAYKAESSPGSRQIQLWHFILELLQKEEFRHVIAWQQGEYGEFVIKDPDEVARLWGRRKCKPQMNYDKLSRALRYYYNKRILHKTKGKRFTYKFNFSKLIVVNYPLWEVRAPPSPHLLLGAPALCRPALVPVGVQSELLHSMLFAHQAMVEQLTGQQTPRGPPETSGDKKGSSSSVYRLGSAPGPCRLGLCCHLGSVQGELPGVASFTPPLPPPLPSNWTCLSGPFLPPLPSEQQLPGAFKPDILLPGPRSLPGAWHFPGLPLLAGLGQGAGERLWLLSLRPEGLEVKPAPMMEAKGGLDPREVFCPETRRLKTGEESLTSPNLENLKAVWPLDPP
In short: as §1

ETS2 = target: T8, ETS2 (Homo sapiens, UniProt P15036 1-469); settings: protein: recombinant; tags: N-terminal GST; dsDNA, one strand shown
T8 sequence: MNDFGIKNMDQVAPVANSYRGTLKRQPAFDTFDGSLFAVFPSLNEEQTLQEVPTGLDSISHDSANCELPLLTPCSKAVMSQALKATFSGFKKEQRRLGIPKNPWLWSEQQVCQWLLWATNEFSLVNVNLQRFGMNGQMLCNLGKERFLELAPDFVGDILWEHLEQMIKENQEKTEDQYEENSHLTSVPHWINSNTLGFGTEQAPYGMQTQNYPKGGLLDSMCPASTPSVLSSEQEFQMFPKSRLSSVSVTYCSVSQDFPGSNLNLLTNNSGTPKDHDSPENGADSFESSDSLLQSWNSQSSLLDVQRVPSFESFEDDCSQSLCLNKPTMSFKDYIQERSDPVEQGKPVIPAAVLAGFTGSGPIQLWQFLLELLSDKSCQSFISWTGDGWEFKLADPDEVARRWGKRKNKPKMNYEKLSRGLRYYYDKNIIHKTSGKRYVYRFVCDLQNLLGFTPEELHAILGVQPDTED
In short: as §1

SPDEF = target: T9, SPDEF (Homo sapiens, UniProt O95238 1-335); settings: protein: recombinant; tags: N-terminal GST; dsDNA, one strand shown
T9 sequence: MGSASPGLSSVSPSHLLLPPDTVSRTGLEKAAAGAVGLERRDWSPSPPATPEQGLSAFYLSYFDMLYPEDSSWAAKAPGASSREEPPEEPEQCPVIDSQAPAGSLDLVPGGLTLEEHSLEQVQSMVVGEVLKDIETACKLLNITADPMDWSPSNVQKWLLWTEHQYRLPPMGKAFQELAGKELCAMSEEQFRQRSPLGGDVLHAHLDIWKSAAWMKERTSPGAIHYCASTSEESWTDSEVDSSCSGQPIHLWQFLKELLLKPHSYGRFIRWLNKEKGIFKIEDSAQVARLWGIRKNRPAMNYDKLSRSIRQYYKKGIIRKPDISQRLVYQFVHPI
In short: as §1

ETV7 = target: T10, ETV7 (Homo sapiens, UniProt Q9Y603 1-341); settings: protein: recombinant; tags: N-terminal GST; dsDNA, one strand shown
T10 sequence: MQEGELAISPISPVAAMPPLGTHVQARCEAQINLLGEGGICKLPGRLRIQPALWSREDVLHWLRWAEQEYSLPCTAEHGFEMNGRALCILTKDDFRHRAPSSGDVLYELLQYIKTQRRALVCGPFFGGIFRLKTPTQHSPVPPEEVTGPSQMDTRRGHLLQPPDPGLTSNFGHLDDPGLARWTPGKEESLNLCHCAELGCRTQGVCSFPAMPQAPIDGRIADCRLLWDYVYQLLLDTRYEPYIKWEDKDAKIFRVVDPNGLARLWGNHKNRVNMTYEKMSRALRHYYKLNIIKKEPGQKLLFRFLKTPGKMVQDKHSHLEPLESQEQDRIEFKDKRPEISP
In short: as §1

ELF5 = target: T11, ELF5 (Homo sapiens, UniProt Q9UKW6-2 1-255); settings: protein: recombinant; tags: N-terminal GST; dsDNA, one strand shown
T11 sequence: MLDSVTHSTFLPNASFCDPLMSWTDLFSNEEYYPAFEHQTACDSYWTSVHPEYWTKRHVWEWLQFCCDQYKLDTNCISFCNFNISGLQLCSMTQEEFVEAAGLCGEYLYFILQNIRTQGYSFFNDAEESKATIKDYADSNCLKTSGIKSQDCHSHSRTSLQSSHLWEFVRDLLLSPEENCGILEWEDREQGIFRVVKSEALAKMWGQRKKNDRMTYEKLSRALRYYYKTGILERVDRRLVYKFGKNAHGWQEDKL
In short: as §1

ETV3 = target: T12, ETV3 (Homo sapiens, UniProt P41162-2 1-143); settings: protein: recombinant; tags: N-terminal GST; dsDNA, one strand shown
T12 sequence: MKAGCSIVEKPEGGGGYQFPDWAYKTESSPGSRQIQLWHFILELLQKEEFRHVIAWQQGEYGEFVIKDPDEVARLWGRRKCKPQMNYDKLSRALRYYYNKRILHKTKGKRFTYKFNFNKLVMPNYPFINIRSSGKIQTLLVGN
In short: as §1

ETV6 = ETV6 (Homo sapiens, UniProt P41212 1-452); settings: protein: recombinant; tags: N-terminal GST; dsDNA, one strand shown
Sequence of ETV6 (P41212 whole entry): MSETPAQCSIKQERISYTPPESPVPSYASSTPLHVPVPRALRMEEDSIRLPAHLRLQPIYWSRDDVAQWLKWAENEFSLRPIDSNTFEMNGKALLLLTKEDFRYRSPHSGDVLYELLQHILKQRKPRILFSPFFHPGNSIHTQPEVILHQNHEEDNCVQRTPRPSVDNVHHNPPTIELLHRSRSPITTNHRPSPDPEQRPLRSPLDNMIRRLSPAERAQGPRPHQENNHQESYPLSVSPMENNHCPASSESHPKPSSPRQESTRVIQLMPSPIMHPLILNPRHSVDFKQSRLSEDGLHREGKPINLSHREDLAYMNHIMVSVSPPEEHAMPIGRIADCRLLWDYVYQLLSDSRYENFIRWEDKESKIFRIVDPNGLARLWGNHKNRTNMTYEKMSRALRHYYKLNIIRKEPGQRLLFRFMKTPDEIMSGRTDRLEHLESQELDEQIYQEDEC
In short: as §1

TACATA
binding signal (FEV): 1.21 fold enrichment (6-mer frequency, TF over GST control)
binding signal (ETV5): 1.24 fold enrichment (6-mer frequency, TF over GST control)
binding signal (HSF1): 1.15 fold enrichment (6-mer frequency, TF over GST control)
binding signal (SPIC): 1.36 fold enrichment (6-mer frequency, TF over GST control)
binding signal (ELF4): 1.22 fold enrichment (6-mer frequency, TF over GST control)
binding signal (ELK4): 1.22 fold enrichment (6-mer frequency, TF over GST control)
binding signal (ETV2): 1.24 fold enrichment (6-mer frequency, TF over GST control)
binding signal (ELF3): 1.18 fold enrichment (6-mer frequency, TF over GST control)
binding signal (CRX): 1.27 fold enrichment (6-mer frequency, TF over GST control)
binding signal (ETV1): 1.25 fold enrichment (6-mer frequency, TF over GST control)
binding signal (ERF): 1.33 fold enrichment (6-mer frequency, TF over GST control)
binding signal (ETV3L): 1.1 fold enrichment (6-mer frequency, TF over GST control)
binding signal (ETS2): 1.27 fold enrichment (6-mer frequency, TF over GST control)
binding signal (SPDEF): 1.2 fold enrichment (6-mer frequency, TF over GST control)
binding signal (ETV7): 1.31 fold enrichment (6-mer frequency, TF over GST control)
binding signal (ELF5): 1.16 fold enrichment (6-mer frequency, TF over GST control)
binding signal (ETV3): 1.21 fold enrichment (6-mer frequency, TF over GST control)
binding signal (ETV6): 1.21 fold enrichment (6-mer frequency, TF over GST control)

Source: publication PMC7862700, “An all-to-all approach to the identification of sequence-specific readers for epigenetic DNA modifications on cytosine”
